From paper PMC7862700, “An all-to-all approach to the identification of sequence-specific readers for epigenetic DNA modifications on cytosine” come the findings set out here.

Assay in all cases: DAPPL (digital affinity profiling via proximity ligation, sequencing); 10 mM Tris-HCl pH 7.5, 50 mM NaCl, 1 mM DTT, 4% glycerol, room temperature, 30 min; GST-TFs on glutathione beads, 16-mer random dsDNA library, 0.1% formaldehyde crosslink after washing; high values mean tight binding
Common to all, as to settings: protein: recombinant; tags: N-terminal GST; dsDNA, one strand shown

In one test the target is T1, ELK1 (Homo sapiens, UniProt P19419 1-428).
T1 sequence: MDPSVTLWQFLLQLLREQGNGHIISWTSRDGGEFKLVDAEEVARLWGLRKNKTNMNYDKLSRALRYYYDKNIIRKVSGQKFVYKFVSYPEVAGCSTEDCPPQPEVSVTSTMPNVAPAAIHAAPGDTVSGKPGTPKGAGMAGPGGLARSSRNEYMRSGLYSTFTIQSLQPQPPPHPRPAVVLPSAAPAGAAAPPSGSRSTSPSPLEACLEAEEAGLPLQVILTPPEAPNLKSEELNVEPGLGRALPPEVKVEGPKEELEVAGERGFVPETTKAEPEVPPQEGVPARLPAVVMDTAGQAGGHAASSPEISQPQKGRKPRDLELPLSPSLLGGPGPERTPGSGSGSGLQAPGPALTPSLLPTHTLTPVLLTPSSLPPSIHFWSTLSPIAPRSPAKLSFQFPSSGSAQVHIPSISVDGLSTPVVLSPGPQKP
In a few lines:
(§1)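 GST fusions of human transcription factors were expressed in yeast and captured with glutathione beads. Once given DNA barcodes and pooled alongside a tag-only sample, they were incubated for 30 min at room temperature with 200 nmole of a random double-stranded 16-mer DNA library in Tris/NaCl/DTT/glycerol buffer, then washed, crosslinked (0.1% formaldehyde), proximity-ligated, PCR-amplified and sequenced on an Illumina NextSeq500. The binding signal of each hexamer is its read frequency for a factor divided by its frequency for the tag-only sample.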

The target in another test is T2, GABPA (Homo sapiens, UniProt Q06546 1-454).
T2 sequence: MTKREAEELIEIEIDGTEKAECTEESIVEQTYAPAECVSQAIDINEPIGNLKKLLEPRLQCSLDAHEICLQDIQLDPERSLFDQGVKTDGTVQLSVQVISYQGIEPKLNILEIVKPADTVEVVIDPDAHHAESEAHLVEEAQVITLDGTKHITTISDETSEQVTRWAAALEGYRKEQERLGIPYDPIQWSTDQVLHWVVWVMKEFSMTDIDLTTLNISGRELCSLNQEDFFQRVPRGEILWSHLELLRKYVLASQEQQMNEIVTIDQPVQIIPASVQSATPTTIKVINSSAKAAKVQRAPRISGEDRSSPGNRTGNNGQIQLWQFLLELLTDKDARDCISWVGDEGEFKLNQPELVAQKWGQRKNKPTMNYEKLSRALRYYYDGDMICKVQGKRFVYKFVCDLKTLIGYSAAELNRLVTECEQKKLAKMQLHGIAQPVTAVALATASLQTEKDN
In a few lines: as §1

For a further test, the target named is T3, ERG (Homo sapiens, UniProt P11308 1-479).
T3 sequence: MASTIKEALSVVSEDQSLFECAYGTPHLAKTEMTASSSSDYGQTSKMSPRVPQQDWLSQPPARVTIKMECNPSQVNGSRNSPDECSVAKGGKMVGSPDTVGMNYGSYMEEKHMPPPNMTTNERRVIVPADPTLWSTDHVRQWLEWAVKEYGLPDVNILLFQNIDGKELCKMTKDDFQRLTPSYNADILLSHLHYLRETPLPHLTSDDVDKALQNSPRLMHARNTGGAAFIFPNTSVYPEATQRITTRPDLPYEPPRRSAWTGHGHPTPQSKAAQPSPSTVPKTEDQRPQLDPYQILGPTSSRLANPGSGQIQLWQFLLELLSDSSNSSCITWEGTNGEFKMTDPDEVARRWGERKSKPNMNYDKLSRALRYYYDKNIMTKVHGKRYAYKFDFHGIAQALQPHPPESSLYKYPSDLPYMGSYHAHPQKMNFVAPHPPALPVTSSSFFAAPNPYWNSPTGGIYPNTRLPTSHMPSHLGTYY
In a few lines:
as §1

The target of the next test is ELF1 (Homo sapiens, UniProt P32519 1-619). The essentials:
as §1

A further test has as its target T4, EHF (Homo sapiens, UniProt Q9NZC4 1-300).
T4 sequence: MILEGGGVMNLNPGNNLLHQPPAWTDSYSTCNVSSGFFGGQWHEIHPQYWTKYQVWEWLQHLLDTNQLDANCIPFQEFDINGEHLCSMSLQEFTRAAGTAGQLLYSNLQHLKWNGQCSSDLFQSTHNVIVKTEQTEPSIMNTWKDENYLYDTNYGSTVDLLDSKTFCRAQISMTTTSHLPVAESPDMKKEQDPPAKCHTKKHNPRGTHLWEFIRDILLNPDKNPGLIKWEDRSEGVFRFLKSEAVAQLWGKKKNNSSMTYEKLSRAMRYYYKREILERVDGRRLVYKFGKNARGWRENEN
The essentials: as §1

The target of a further test is SPI1 (Homo sapiens, UniProt P17947 1-270). In a few lines:
as §1

The target of another test is SPIB (Homo sapiens, UniProt Q01892 1-262). The essentials:
as §1

Another test addresses T5, FEV (Homo sapiens, UniProt Q99581 1-238).
T5 sequence: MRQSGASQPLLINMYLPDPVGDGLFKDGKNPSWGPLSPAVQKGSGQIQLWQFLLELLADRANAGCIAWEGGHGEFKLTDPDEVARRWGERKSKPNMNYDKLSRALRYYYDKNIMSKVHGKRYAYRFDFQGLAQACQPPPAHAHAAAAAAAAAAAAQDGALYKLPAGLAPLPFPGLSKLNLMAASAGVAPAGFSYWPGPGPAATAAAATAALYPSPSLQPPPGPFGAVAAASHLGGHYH
In a few lines:
as §1

In the next test the target is ETV5 (Homo sapiens, UniProt P41161 1-510). The essentials:
as §1

For a further test, the target named is ELF4 (Homo sapiens, UniProt Q99607 1-663). In a few lines:
as §1

Chain of ELF1 (P32519 whole entry): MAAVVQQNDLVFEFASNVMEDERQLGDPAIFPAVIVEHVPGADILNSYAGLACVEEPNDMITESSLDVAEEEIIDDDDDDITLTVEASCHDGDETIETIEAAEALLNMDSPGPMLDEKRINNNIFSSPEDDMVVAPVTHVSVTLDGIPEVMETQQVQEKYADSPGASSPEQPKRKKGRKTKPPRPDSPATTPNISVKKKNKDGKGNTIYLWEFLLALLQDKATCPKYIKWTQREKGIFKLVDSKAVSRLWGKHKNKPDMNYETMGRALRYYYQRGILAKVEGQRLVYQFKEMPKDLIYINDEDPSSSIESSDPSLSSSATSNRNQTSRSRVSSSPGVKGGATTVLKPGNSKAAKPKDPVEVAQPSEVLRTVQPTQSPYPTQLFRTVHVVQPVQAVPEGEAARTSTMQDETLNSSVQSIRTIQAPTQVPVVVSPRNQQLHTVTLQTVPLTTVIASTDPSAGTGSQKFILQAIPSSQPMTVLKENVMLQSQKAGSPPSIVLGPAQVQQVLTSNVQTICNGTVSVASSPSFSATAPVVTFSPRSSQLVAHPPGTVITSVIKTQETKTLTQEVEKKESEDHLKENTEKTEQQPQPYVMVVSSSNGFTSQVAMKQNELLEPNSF
Chain of ETV5 (P41161 whole entry): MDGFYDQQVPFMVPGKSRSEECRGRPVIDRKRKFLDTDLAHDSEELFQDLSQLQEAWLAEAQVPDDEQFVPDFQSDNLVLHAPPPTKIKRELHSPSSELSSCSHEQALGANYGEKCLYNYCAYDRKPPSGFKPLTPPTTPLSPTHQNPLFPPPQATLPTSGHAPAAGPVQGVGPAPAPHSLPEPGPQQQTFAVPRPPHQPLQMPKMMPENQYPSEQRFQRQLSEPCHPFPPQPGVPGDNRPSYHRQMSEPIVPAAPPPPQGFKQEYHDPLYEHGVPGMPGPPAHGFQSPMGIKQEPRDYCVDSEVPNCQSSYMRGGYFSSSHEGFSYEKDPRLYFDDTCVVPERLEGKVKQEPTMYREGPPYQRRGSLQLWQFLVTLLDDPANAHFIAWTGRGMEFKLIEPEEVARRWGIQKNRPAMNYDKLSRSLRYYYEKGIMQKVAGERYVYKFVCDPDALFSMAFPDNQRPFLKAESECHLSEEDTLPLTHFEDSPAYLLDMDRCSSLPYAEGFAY
Chain of ELF4 (Q99607 whole entry): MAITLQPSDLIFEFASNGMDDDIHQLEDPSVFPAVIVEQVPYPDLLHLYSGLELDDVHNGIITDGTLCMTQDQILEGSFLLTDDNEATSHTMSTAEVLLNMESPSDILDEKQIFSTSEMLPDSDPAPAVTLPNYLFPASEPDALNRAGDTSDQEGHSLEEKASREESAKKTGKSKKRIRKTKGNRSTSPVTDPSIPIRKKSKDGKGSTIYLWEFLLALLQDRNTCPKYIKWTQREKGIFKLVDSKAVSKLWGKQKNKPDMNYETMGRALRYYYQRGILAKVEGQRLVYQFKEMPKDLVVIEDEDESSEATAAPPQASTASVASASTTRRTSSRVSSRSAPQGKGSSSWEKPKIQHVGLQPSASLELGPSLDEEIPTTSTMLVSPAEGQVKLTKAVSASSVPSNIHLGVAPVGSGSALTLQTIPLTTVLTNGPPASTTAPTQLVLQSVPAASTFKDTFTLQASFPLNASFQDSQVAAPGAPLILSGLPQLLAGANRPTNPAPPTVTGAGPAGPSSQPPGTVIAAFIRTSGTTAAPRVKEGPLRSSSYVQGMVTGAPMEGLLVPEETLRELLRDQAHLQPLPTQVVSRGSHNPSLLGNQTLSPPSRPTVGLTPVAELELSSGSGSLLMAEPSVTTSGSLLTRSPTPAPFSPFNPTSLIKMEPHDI
Chain of SPIB (Q01892 whole entry): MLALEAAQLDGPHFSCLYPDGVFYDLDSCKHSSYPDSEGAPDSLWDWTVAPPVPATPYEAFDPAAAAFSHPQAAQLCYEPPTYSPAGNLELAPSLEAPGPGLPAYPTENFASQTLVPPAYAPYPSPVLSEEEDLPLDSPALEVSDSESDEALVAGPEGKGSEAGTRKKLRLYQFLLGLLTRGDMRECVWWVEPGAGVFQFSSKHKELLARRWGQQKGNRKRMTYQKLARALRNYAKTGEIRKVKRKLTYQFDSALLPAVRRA

Turning to GTACCC, the binding signal with ELK1 was 1.05 fold enrichment (6-mer frequency, TF over GST control); with GABPA it was 1.07 fold enrichment (6-mer frequency, TF over GST control); with ERG, 1.05 fold enrichment (6-mer frequency, TF over GST control); with ELF1, 1.12 fold enrichment (6-mer frequency, TF over GST control); in the test with EHF it was 1.16 fold enrichment (6-mer frequency, TF over GST control); in the test with SPI1, 1.16 fold enrichment (6-mer frequency, TF over GST control). In addition, the binding signal with SPIB was 1.07 fold enrichment (6-mer frequency, TF over GST control); with FEV, 1.05 fold enrichment (6-mer frequency, TF over GST control); with ETV5 it was 1.17 fold enrichment (6-mer frequency, TF over GST control); with ELF4 it was 1.06 fold enrichment (6-mer frequency, TF over GST control).
